Inconclusive results are not listed. A call without a number means that no potency is given here. Calls of active or inactive are those of the source. Calls come from the whole dose curve.
Assay: Cytotoxicity counterscreen for inhibitors of SARS-CoV-2 cell entry (AID 1645845); note: nearly all actives have a fitted effect of over 50% in size
Conditions: cell viability (SARS-CoV-2 entry assay cells); series mostly up to 57.1 µM; activity change, negative = cytotoxicity: at the top concentration
Summary of the method: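 After a 15 min room-temperature ATPLite 1step step, luminescence reflected ATP remaining in HEK293-ACE2 cells exposed to compound for 1 h plus 48 h at 37 C, with percent activity set by cell and no-cell controls.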
Potency is the fitted concentration of half-maximal effect.

Compound	Potency	outcome	activity change, negative = cytotoxicity
CCCCCCCCCCCCCCCC[N+](C)(C)Cc1ccccc1	22.4 µM (active)	–	–
CN(C)CCN(Cc1cccs1)c1ccccn1	–	inactive	–
CCC(C(=O)OCCN1CCOC(c2ccccc2)C1C)c1ccccc1 (stereo unspecified)	–	–	-0.463% (inactive)
COc1ccc2c(c1OC)C(=O)O[C@@H]2[C@H]1c2c(cc3c(c2OC)OCO3)CCN1C	–	–	-4.55% (inactive)
O=C1c2cccc(O)c2C(=O)c2c(O)cccc21	–	–	1.7% (inactive)
CCOc1ccc2nc(S(N)(=O)=O)sc2c1	–	inactive	–
NCCc1ccc(O)c(O)c1	inactive	–	–
CC(=O)Oc1ccc(C(c2ccc(OC(C)=O)cc2)c2ccccn2)cc1	–	–	-29.6% (inactive)
CC(C)N=C(N)/N=C(\N)Nc1ccc(Cl)cc1	–	–	-0.717% (inactive)
C/C=C/c1ccc(O)c(OC)c1	–	inactive	–
Cc1cccc(C)c1NC(=O)C(C)N (stereo unspecified)	–	–	1.42% (inactive)
Cc1cc(C)c(/C=C2\C(=O)Nc3ccccc32)[nH]1	–	inactive	–
CCN(CC)C(=O)N1CCN(C)CC1	–	inactive	–
CN1CCN(c2c(F)cc3c(=O)c(C(=O)O)cn(CCF)c3c2F)CC1	–	–	3.99% (inactive)
N#Cc1cc(NC(=O)C(=O)O)c(Cl)c(NC(=O)C(=O)O)c1	–	inactive	–
Cc1cc(O)c(C(C)C)cc1Cl	–	–	-6.31% (inactive)
COc1ccc(CN(CCN(C)C)c2ncccn2)cc1	–	inactive	–
Cc1ccc(O)cc1	–	–	2.54% (inactive)
C[C@H](O)C(=O)Nc1c(I)c(C(=O)NC(CO)CO)c(I)c(C(=O)NC(CO)CO)c1I	–	inactive	–
CNC(=O)c1cnn(-c2nc(N)c3ncn([C@@H]4O[C@H](CO)[C@@H](O)[C@H]4O)c3n2)c1	–	inactive	–
NS(=O)(=O)c1ccc(N2CCCCS2(=O)=O)cc1	–	inactive	–
